Each compound was assayed on CSNK1G3. Conditions: concentration: 1 μM,replicates: in singlicate; n = 1.
In the case of Cc1occc1-c1nc(N)c(OC[C@@H](N)Cc2c[nH]c3ccccc23)cc1-c1cc2c(C)n[nH]c2cn1 [GSK1660450], the “%Inh” value is reported as 83%. For Cc1n[nH]c2ccc(-c3cc(OC[C@@H](N)Cc4ccccc4)cnc3-c3ccoc3)cc12.O=C(O)C(F)(F)F.O=C(O)C(F)(F)F [GSK507358], the “%Inh” value was 91.7%. Cc1ccc(-n2nc(C(C)(C)C)cc2NC(=O)Nc2ccc(OCCN3CCOCC3)c3ccccc23)cc1 [GW839464] was tested, and the “%Inh” value was 19%. With COc1ccc(C[C@@H](CN)NC(=O)c2cc(Br)c(-c3ccnc4[nH]ccc34)s2)cc1.Cl.Cl [GSK1389063] the “%Inh” value was 73%. O=C(NCCNc1ccnc(NCc2ccc(F)cc2)n1)c1cc2ccccc2s1 [GSK1379944] was tested, and the “%Inh” value was 9%. For CCN(CC)CCOc1ccc(Nc2ncc3cc(-c4c(Cl)cccc4Cl)c(=O)n(C)c3n2)cc1 [SB-601273], the “%Inh” value was 12%. CN(C)CCOc1ccc(-c2cc(-c3c[nH]nc3-c3ccccn3)ccn2)cc1 [GW835314] was tested, and the “%Inh” value was 65%. In the case of Cl.Cl.NC[C@H](Cc1ccc(C(F)(F)F)cc1)NC(=O)c1cc(Br)c(-c2ccnc3[nH]ccc23)s1 [GSK1487252], the “%Inh” value is reported as 24%. In the case of CNC(=O)c1ccccc1Sc1ccc2c(/C=C/c3ccccn3)n[nH]c2c1, the “%Inh” value is reported as 0%. In the case of CN(C)CC(O)COc1ccc(Nc2nccc(-c3cnn4nc(N5CCOCC5)ccc34)n2)cc1 (centres unmarked) [GW767488], the “%Inh” value is reported as 10%. Cl.Cl.NC[C@H](CC1CCCCC1)NC(=O)c1cc(Br)c(-c2ccnc3[nH]ccc23)s1 [GSK1581427] was tested, and the “%Inh” value was 40%.

Reference: paper PMC5540273 (PLoS ONE, 2017)
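Note: KINOMEscan kinase panel screen.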
